From PubChem BioAssay (NCI)
The panel holds about 79,000 compounds, 15% with a hit somewhere; the sample as a whole holds those more often. Activity calls are given as the source filed them. No stated cut-off is given here; in the data, active means growth inhibition above about 70%; inactive means the rest.

Columns and labels:
[1] = NCI Yeast Anticancer Drug Screen. Data for the rad52 strain (AID 147);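 further: 0% = growth of vehicle-treated control cultures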; conditions: S. cerevisiae rad52 mutant growth inhibition, hits give high values
Outline: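 Vehicle-treated cultures served as the reference for growth inhibition of compound-exposed yeast bearing a DNA repair mutation.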

[2] = NCI Yeast Anticancer Drug Screen. Data for the wt1 strain (AID 149);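 further: 0% = growth of vehicle-treated wt1 cultures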; conditions: S. cerevisiae wt1 strain (SPY 50644) growth inhibition, hits give high values
Outline: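 wt1 strain grown with compound or vehicle; inhibition taken from the growth difference.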

[3] = NCI Yeast Anticancer Drug Screen. Data for the rad50EPP+ strain (AID 151);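 further: 0% = growth of vehicle-treated control cultures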; conditions: S. cerevisiae rad50 mutant strain, hits give high values
Outline: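 In this screen, rad50EPP+ yeast were exposed to compounds. Growth inhibition was scored against vehicle-treated controls.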

[4] = NCI Yeast Anticancer Drug Screen. Data for the mgt1 strain (AID 153); conditions: S. cerevisiae mgt1 mutant growth inhibition, hits give high values
Outline: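 mgt1 strain exposed; growth vs vehicle control recorded as inhibition.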

[5] = NCI Yeast Anticancer Drug Screen. Data for the rad50 strain (AID 155);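 further: 0% = growth of vehicle-only cultures of the same strain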; conditions: S. cerevisiae rad50 strain growth inhibition, hits give high values
Outline: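 DNA repair mutant yeast, compound exposure, growth read-out; inhibition is taken relative to vehicle.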

[6] = NCI Yeast Anticancer Drug Screen. Data for the mec2-1 strain (AID 157); conditions: S. cerevisiae mec2-1 strain, hits give high values
Outline: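 Vehicle-treated cultures served as reference for growth inhibition of compound-exposed mec2-1 yeast.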

[7] = NCI Yeast Anticancer Drug Screen. Data for the rad14 strain (AID 159);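 further: 0% = growth of vehicle-treated control cultures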; conditions: S. cerevisiae rad14 strain growth inhibition, hits give high values
Outline: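 DNA repair-defective yeast, compound-exposed; % growth inhibition derived by comparison with vehicle-treated controls.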

[8] = NCI Yeast Anticancer Drug Screen. Data for the sgs1 mgt1 strain (AID 161);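 further: 0% = growth of cultures given vehicle only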; conditions: S. cerevisiae sgs1 mgt1 strain, hits give high values
Outline: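 Test agents were incubated with a DNA-repair-mutant yeast strain. Growth was then read and compared against vehicle-treated controls.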

[9] = NCI Yeast Anticancer Drug Screen. Data for the CLN2oe strain (AID 163);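 further: 0% = growth of vehicle-only control cultures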; conditions: S. cerevisiae CLN2oe strain, hits give high values
Outline: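 Inhibition relative to vehicle-treated yeast is reported. Cells: strain with genetic alteration in cell-cycle control, grown with compound.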

[10] = NCI Yeast Anticancer Drug Screen. Data for the cln2 rad14 strain (AID 165);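 further: 0% = growth equal to vehicle treated cultures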; conditions: S. cerevisiae cln2 rad14 strain, hits give high values
Outline: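 Each compound was tested on cln2 rad14 yeast. Inhibition of growth was calculated against vehicle-exposed controls.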

[11] = NCI Yeast Anticancer Drug Screen. Data for the bub3 strain (AID 167); conditions: S. cerevisiae bub3 mutant strain, hits give high values
Outline: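 In this screen, a yeast mutant lacking normal mitotic checkpoint function is challenged with compound. Relative growth versus vehicle gives the inhibition value.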

[12] = NCI Yeast Anticancer Drug Screen. Data for the wt2 strain (AID 169);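 further: 0% = growth of vehicle-treated yeast cultures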; conditions: S. cerevisiae wt2 strain growth inhibition, hits give high values
Outline: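 Inhibition of yeast growth was determined after compound treatment, normalised to controls receiving only vehicle.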

[13] = NCI Yeast Anticancer Drug Screen. Data for the mlh1 strain (AID 171);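 further: 0% = growth of vehicle-treated control cultures of the same strain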; conditions: S. cerevisiae mlh1 strain growth inhibition, hits give high values
Outline: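 Vehicle-normalised growth inhibition of a repair- or checkpoint-altered yeast strain following compound treatment.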

[14] = NCI Yeast Anticancer Drug Screen. Data for the sgs1 strain (AID 173);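 further: 0% = growth of vehicle-only control cultures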; conditions: S. cerevisiae sgs1 mutant, hits give high values
Outline: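 Screen format: yeast with repair or checkpoint alterations, compound exposure, growth read relative to vehicle.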

[15] = NCI Yeast Anticancer Drug Screen. Data for the mlh1 rad18 strain (AID 175); conditions: S. cerevisiae mlh1 rad18 strain growth inhibition, hits give high values
Outline: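 Vehicle-treated cultures served as the reference for growth inhibition in a yeast strain carrying DNA damage repair alterations exposed to each compound.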

[16] = NCI Yeast Anticancer Drug Screen. Data for the rad18 strain (AID 177); conditions: S. cerevisiae rad18 mutant growth inhibition, hits give high values
Outline: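 Test articles were incubated with altered yeast defective in DNA damage repair. Results are given as inhibition of growth versus vehicle.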

[17] = at 5.0 µM (retest, dose inferred, filed as 0.5)
[18] = at 50.0 µM (retest, dose inferred, filed as 5.0)

Measured: growth inhibition

CC(/C=C/c1ccc2c(c1)OCO2)[N+](=O)[O-] (stereo unspecified)
active: [1]; at 3.7 µM 93% | [1]; at 11.0 µM 99% | [1]; at 33.0 µM 99% | [1]; at 100.0 µM 99% | [2]; at 3.7 µM 71% | [2]; at 11.0 µM 99% | [2]; at 33.0 µM 100% | [2]; at 100.0 µM 99% | [3]; at 1.2 µM 73% | [3]; at 3.7 µM 94% | [3]; at 11.0 µM 99% | [3]; at 33.0 µM 99% | [3]; at 100.0 µM 99% | [4]; at 11.0 µM 99% | [4]; at 33.0 µM 99% | [4]; at 100.0 µM 99% | [5]; at 3.7 µM 86% | [5]; [17] 86% | [5]; at 11.0 µM 99% | [5]; at 33.0 µM 99% | [5]; [18] 97% | [5]; at 50.0 µM 99.6% | [5]; at 100.0 µM 99% | [6]; at 11.0 µM 100% | [6]; at 33.0 µM 99% | [6]; [18] 99% | [6]; at 50.0 µM 99.7% | [6]; at 100.0 µM 99% | [7]; at 11.0 µM 100% | [7]; at 33.0 µM 99% | [7]; at 100.0 µM 100% | [8]; [18] 98% | [8]; at 50.0 µM 99.5% | [9]; at 11.0 µM 99% | [9]; at 33.0 µM 99% | [9]; at 100.0 µM 99% | [10]; [18] 98% | [10]; at 50.0 µM 99.2% | [11]; at 11.0 µM 99% | [11]; at 33.0 µM 99% | [11]; [18] 98% | [11]; at 50.0 µM 99% | [11]; at 100.0 µM 98% | [12]; at 3.7 µM 97% | [12]; at 11.0 µM 100% | [12]; at 33.0 µM 100% | [12]; at 100.0 µM 100% | [13]; at 11.0 µM 99% | [13]; at 33.0 µM 99% | [13]; at 100.0 µM 99% | [14]; at 3.7 µM 82% | [14]; at 11.0 µM 99% | [14]; at 33.0 µM 99% | [14]; at 100.0 µM 99% | [15]; [18] 98% | [15]; at 50.0 µM 99.4% | [16]; at 11.0 µM 99% | [16]; at 33.0 µM 99% | [16]; at 100.0 µM 99%
inactive: [1]; at 1.2 µM 40% | [2]; at 1.2 µM 8% | [4]; at 1.2 µM 1% | [4]; at 3.7 µM 16% | [5]; at 1.2 µM 33% | [6]; at 1.2 µM 4% | [6]; at 3.7 µM 30% | [6]; [17] 2% | [7]; at 1.2 µM 18% | [7]; at 3.7 µM 61% | [8]; [17] 62% | [9]; at 1.2 µM -1% | [9]; at 3.7 µM 37% | [10]; [17] -13% | [11]; at 1.2 µM 23% | [11]; at 3.7 µM 69% | [11]; [17] 46% | [12]; at 1.2 µM 10% | [13]; at 1.2 µM -2% | [13]; at 3.7 µM 64% | [14]; at 1.2 µM 30% | [15]; [17] 66% | [16]; at 1.2 µM 10% | [16]; at 3.7 µM 58%

Cn1c(N)nc(-c2ccc(Cl)cc2)c1SSc1c(-c2ccc(Cl)cc2)nc(N)n1C
active: [1]; at 33.0 µM 88% | [1]; at 100.0 µM 98% | [2]; at 100.0 µM 94% | [3]; at 33.0 µM 84% | [3]; at 100.0 µM 97% | [4]; at 33.0 µM 71% | [4]; at 100.0 µM 98% | [5]; at 33.0 µM 73% | [5]; at 50.0 µM 95.5% | [5]; at 100.0 µM 97% | [6]; at 33.0 µM 75% | [6]; at 50.0 µM 93.1% | [6]; at 100.0 µM 97% | [7]; at 100.0 µM 97% | [8]; at 50.0 µM 94.8% | [9]; at 100.0 µM 97% | [10]; at 50.0 µM 92% | [11]; at 33.0 µM 82% | [11]; [18] 93% | [11]; at 50.0 µM 94.9% | [11]; at 100.0 µM 97% | [12]; at 33.0 µM 71% | [12]; at 100.0 µM 99% | [13]; at 33.0 µM 82% | [13]; at 100.0 µM 98% | [14]; at 33.0 µM 85% | [14]; at 100.0 µM 98% | [15]; at 50.0 µM 97.8% | [16]; at 33.0 µM 88% | [16]; at 100.0 µM 94%
inactive: [1]; at 1.2 µM -5% | [1]; at 3.7 µM -2% | [1]; at 11.0 µM 33% | [2]; at 1.2 µM 2% | [2]; at 3.7 µM 4% | [2]; at 11.0 µM 16% | [2]; at 33.0 µM 44% | [3]; at 1.2 µM -6% | [3]; at 3.7 µM 9% | [3]; at 11.0 µM 53% | [4]; at 1.2 µM -2% | [4]; at 3.7 µM 0% | [4]; at 11.0 µM 13% | [5]; at 1.2 µM -9% | [5]; at 3.7 µM -17% | [5]; [17] -13% | [5]; at 11.0 µM 6% | [5]; [18] 15% | [6]; at 1.2 µM -1% | [6]; at 3.7 µM 3% | [6]; [17] -15% | [6]; at 11.0 µM 30% | [6]; [18] 13% | [7]; at 1.2 µM -1% | [7]; at 3.7 µM -1% | [7]; at 11.0 µM 10% | [7]; at 33.0 µM 53% | [8]; [17] -12% | [8]; [18] 6% | [9]; at 1.2 µM -8% | [9]; at 3.7 µM -2% | [9]; at 11.0 µM 5% | [9]; at 33.0 µM 63% | [10]; [17] 37% | [10]; [18] -3% | [11]; at 1.2 µM -4% | [11]; at 3.7 µM -2% | [11]; [17] -4% | [11]; at 11.0 µM 21% | [12]; at 1.2 µM -1% | [12]; at 3.7 µM 1% | [12]; at 11.0 µM 20% | [13]; at 1.2 µM 0% | [13]; at 3.7 µM 3% | [13]; at 11.0 µM 23% | [14]; at 1.2 µM 0% | [14]; at 3.7 µM 6% | [14]; at 11.0 µM 28% | [15]; [17] -5% | [15]; [18] 24% | [16]; at 1.2 µM -3% | [16]; at 3.7 µM -1% | [16]; at 11.0 µM 34%
